{"source": "PubChem BioAssay (Tox21)", "note": "Values without a mark were called inactive. Where a call stands in place of a potency, no number is given. Activity calls are given as the source filed them. Calls follow the shape of the dose curve; as a rule, active = well fitted curve in the direction sought with a large enough effect in the repeat runs; inconclusive = weak or mixed curves; inactive = flat fitted curve, though single readings scatter.", "data": [{"experiment": "qHTS assay to test for compound auto fluorescence at 460 nm (blue) in HepG2 cell free culture (AID 720685)", "conditions": "Cell-free culture medium, blue autofluorescence 405/460 nm; series mostly up to 91.3 µM", "description": "U.S. Tox21 Program National Center for Advancing Translational Sciences [NCATS] NIH Chemical Genomics Center [NCGC] U.S. Environmental Protection Agency [EPA] National Institutes of Environmental Health Sciences [NIEHS] National Toxicology Program [NTP] U.S. Food and Drug Administration [FDA] Tox21 Assay Overview: Compound auto fluorescence often interferes with screening of the compound library against various biological targets and signaling pathways. Some of these compounds may have fluorophoric properties. Such properties may interfere with the assay outputs resulting in false positives and/or negatives. To decrease such complications and ensure the compound activities are relevant in terms of biological response, the Tox21 10K compound library was screened for auto fluorescence. From the fluorophores used as reporter signals in our screening assays, the auto fluorescence equivalencies of compounds against three fluorophores have been evaluated: Triamterene, Fluorescein and Rose Bengal sodium for blue, green and red fluorescence, respectively. The fluorescence intensities were measured using Excitation/Emission wavelengths at 405/460nm, 485/535nm and 540/590nm for blue, green and red labels, respectively. This assay includes the blue fluorescence data.\nTox21 Assay Protocol Summary: 5 uL of culture medium (MEM containing 10% FBS) per well was dispensed into black wall/clear bottom 1536-well plates using a Multidrop Combi Dispenser (ThermoFisher Scientific, Waltham, MA). After 23 nL compound or DMSO vehicle was transferred into assay plate by a pintool work station (Kalypsys, San Diego, CA), fluorescence intensities in the assay plates were measured by an Envision (PerkinElmer, Shelton, CT) plate reader using three labels for measuring blue, green and red fluorescence at […] 460, 535 and 590nm respectively.", "values": [{"smiles": "COc1cc(O)cc(O)c1", "Potency": "inactive"}, {"smiles": "NS(=O)(=O)c1cc2c(cc1Cl)NC(CSCc1ccccc1)=NS2(=O)=O", "fluorescence, % of fluorescent control": "-0.0404% [at 18.6 µM]"}, {"smiles": "CCCCCCOC(=O)CC(CC(=O)OCCCCCC)(OC(=O)CCC)C(=O)OCCCCCC", "Potency": "inactive"}, {"smiles": "COCCOC(=O)CC#N", "Potency": "inactive"}, {"smiles": "C[C@H]1O[C@@H](n2cc(F)c(=O)[nH]c2=O)[C@H](O)[C@@H]1O", "Potency": "inactive"}, {"smiles": "C#CC(O)CCCCC", "note": "(stereo not given)", "Potency": "inactive"}, {"smiles": "C1=C\\CC/C=C\\CC/C=C\\CC/1", "Potency": "inactive"}, {"smiles": "COC(=O)c1ccc(C(=O)OC)c(C(=O)OC)c1", "Potency": "inactive"}, {"smiles": "Cc1cc(C)c(NC(=O)CN(CC(=O)O)CC(=O)O)c(C)c1Br", "Potency": "inactive"}, {"smiles": "CCCCCCC(=O)OCC", "Potency": "inactive"}, {"smiles": "CN1[C@@H]2CC[C@H]1CC(NC(=O)n1c(=O)[nH]c3ccccc31)C2", "note": "(stereo not given in full)", "Potency": "inactive"}, {"smiles": "CCCC(=O)O[C@]1(C(=O)CCl)[C@@H](C)C[C@H]2[C@@H]3CCC4=CC(=O)C=C[C@]4(C)[C@@]3(F)C(=O)C[C@@]21C", "Potency": "inactive"}, {"smiles": "CC(C)N1C(=O)c2ccccc2C1=O", "Potency": "inactive"}, {"smiles": "CC(C)(C)C(=O)/C=C/c1ccc(Cl)cc1", "Potency": "inactive"}, {"smiles": "Cc1ncc(CSSCc2cnc(C)c(O)c2CO)c(CO)c1O", "Potency": "inactive"}, {"smiles": "C=C(C)[C@@H]1CCC2=CC(=O)C[C@@H](C)[C@]2(C)C1", "Potency": "inactive"}, {"smiles": "COC[C@H](c1ccc(C(F)(F)F)cc1)N1CCN(C2(C)CCN(C(=O)c3c(C)ncnc3C)CC2)C[C@H]1C", "Potency": "inactive"}, {"smiles": "NC(=S)Nc1cccc2ccccc12", "fluorescence, % of fluorescent control": "0.0279% [at 3.72 µM]"}, {"smiles": "CCCOCC(C)OCC(C)O", "note": "(stereo not given)", "Potency": "inactive"}, {"smiles": "C1C2OC2C2C1C1CC2C2OC12", "note": "(stereo not given)", "Potency": "inactive"}, {"smiles": "CC(C)CCCCCCN", "Potency": "inactive"}, {"smiles": "CCN1CCN(c2cc3c(cc2F)c(=O)c(C(=O)O)cn3C2CC2)CC1", "Potency": "inactive"}, {"smiles": "CCCCCCCCCCCCI", "Potency": "inactive"}, {"smiles": "CC1CCN(CCCC(=O)c2ccc(F)cc2)CC1", "Potency": "inactive"}, {"smiles": "CC(C)COC(=O)c1ccccc1O", "Potency": "inactive"}, {"smiles": "CCCC=O", "Potency": "inactive"}, {"smiles": "COc1ccc(COC=O)cc1", "Potency": "inactive"}, {"smiles": "CC(CCO)CCCC(C)(C)O", "note": "(stereo not given)", "Potency": "inactive"}, {"smiles": "C#CC(C)(O)CC(C)C", "note": "(stereo not given)", "Potency": "inactive"}, {"smiles": "OCC(O)[C@@H](O)[C@H](O)[C@H](O)CO[C@H]1O[C@H](CO)[C@@H](O)[C@H](O)[C@H]1O", "note": "(stereo not given in full)", "Potency": "inactive"}, {"smiles": "CCN(CC)C(=O)c1ccc(O)c(OC)c1", "Potency": "inactive"}, {"smiles": "Cn1cnc2c(=O)[nH]c(N)nc21", "Potency": "inactive"}, {"smiles": "CCCCCCCCN(C)CCCCCCCC", "Potency": "inactive"}, {"smiles": "CSc1ccc(C=O)cc1", "Potency": "inactive"}, {"smiles": "Cc1c(C)n(CCN(C)C)c2ccc(C(=O)OCCN(C)C)cc12", "Potency": "inactive"}, {"smiles": "C(=C(c1ccccc1)c1ccccc1)c1ccccc1", "Potency": "inactive"}, {"smiles": "COC(=O)CCCCCCCCC(=O)OC", "Potency": "inactive"}, {"smiles": "OCc1ccccn1", "Potency": "inactive"}, {"smiles": "CN(C)CCOC(c1ccc(Cl)cc1)c1ccccn1", "note": "(stereo not given)", "Potency": "inactive"}, {"smiles": "COc1cccc(Br)c1", "Potency": "inactive"}]}]}
